The results in this text go back to PubChem BioAssay AID1845225 (National Center for Advancing Translational Sciences (NCATS), 2023).

Records with an inconclusive call do not appear. Calls of active or inactive are those of the source. The call rests on the fitted dose curve; in most records, active means well fitted curve in the direction sought with a large enough effect; inconclusive means small, poorly fitted or top-dose-only effect, or effect the other way, or another doubt; inactive means no such curve, though single readings can be large or run the other way.

A short description of this experiment: Confirmatory redox qHTS assay for identification of artifact compounds. Conditions: Amplex Red/HRP redox cycling with DTT, fluorescence; series mostly up to 39 µM. An excerpt: PI: Alexander Tropsha Ph.D. UNC Eshelman School of Pharmacy University of North Carolina, Chapel Hill, North Carolina Hits from high-throughput screening (HTS) of chemical libraries are often false positives due to their interference with the assay detection technology. In response to this problem, we generated the largest publicly available library of chemical liabilities and developed a free webtool to predict HTS artifacts, both of which are described herein. More specifically, we generated, curated, and integrated HTS datasets for thiol reactivity, redox activity, and luciferase (firefly and nano) activity. Using these curated datasets, we developed and validated several Quantitative Structure-Interference Relationship (QSIR) models to predict nuisance behavior. […] These models were employed for virtual profiling of the National Center for Advancing Translational Science's (NCATS) in-house library, and 256 compounds for each assay were selected for the experimental validation of nuisance behavior. The BA for these external predictions ranged from 58 to 78% for compounds within the applicability domains of the models. […] The models developed in this study, along with aggregation models previously developed by our group (SCAM Detective) were implemented in "Liability Predictor," an online tool which may be used as part of chemical library design or for triaging HTS hits. Both the models and the curated datasets are publicly available at https://liability.mml.unc.edu/.
PROTOCOL TABLE SEQUENCE No. (e.g., 1, 2, 3, etc.); […] (e.g., Cells, Incubation, Reagent, etc.); VALUE; DESCRIPTION. 1; Reagent; 3 uL; Amplex Red and HRP mixture. 2; Compounds and control; 16 nL; Kalypsis pin tool (Wako USA) equipped with a 1536-well pin head. 3; Incubation; 15 min. 4; Reagent; 1 uL; […]. 5; Incubation; 30 min. 6; Detection; Fluorescence, ViewLux microplate reader, 525 nm excitation, 598 nm emission. NOTES (numbers refer to Sequence numbers above) 1. 3 uL of a mixture containing Amplex Red (25 uM final concentration) and horseradish peroxidase (HRP; 250 mU/mL final concentration) in assay buffer (HBSS) was dispensed into all wells of a 1536-well assay plate (solid-bottom black plate; Greiner Bio One, Monroe, NC). 2. […] 3. 15 min. incubation at room temperature protected from light. 4. 1 uL of DTT (prepared fresh; final concentration 250 uM) was dispensed for a final assay volume of 4 uL. 5. Plates were centrifuged (121xg, 15 seconds) and incubated for 30 minutes at room temperature protected from light. 6. Samples were read for fluorescence (Ex/Em = 525(20)/598(25) nm) on a ViewLux CCD imager (PerkinElmer). Data were normalized to DMSO (0% activity) and DA3003 (10 uM final concentration; 100% activity) and the resulting percent inhibition data were fitted to a 4-parameter Hill equation using NCATS in-house software.
With `Clc1ccc(C(Cl)(Cl)Cl)cc1Cl`, the molecule was classed as inactive.
With `Oc1cccc[c]1[Hg][Cl]`, the result was inactive.
With `CSc1nc(NC(C)C)nc(NC(C)C)n1` the entry was “inactive”; with `CCCOC(=O)c1ccccc1C(=O)OCCC`, “inactive”.
With `Cn1c(=O)n(C)c2cc(CNCCc3ccccc3)ccc21` the entry was “inactive”; with `Cc1ccc(C(C)C)c(OCC(=O)N2CCN(CCc3ccncc3)CC2)c1`, “inactive”.
As for `CCOc1ccc(CCNC(=O)c2cc3ccccc3n2CCN2CCOCC2)cc1OCC`, the molecule was classed as inactive.
